IL-1B inflam inh – inflammasome signaling inhibition, IL-1 beta readout | THP-1 LPS/ATP IL-1B secretion, AlphaLISA, 16 h; hits give low values | 360,000 tested, 4.7% active | activity change, % at 57.5 µM; in the data active = activity change below about -50%; inconclusive = mostly about -30% to -49%
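THP-1 cells pretreated 1 hr with compounds (up to 57.5 uM final), then stimulated with LPS (250 ng/mL final) plus ATP (1.25 mM final); secreted IL-1B measured by AlphaLISA after 16 hr, decreased signal indicating inhibition.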
SW480 rereplic – DNA re-replication induction in SW480 cells; SW480 DNA re-replication, Hoechst DNA content imaging, 48 h; Potency, µM (doses to about 46.1 µM), actives largely listed as activators; 340,000 tested, 1.8% active; AID 624297; also: nearly all actives have a fitted effect of over 55% in size
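Cells (250 per well) received 23 nL compound or DMSO by pin tool and were kept 48 hr at 37 C, 5% CO2. Nuclei were then stained with Hoechst for 40 min and scanned for DNA content.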
MCF10A rereplic – DNA re-replication induction in MCF 10a cells; MCF 10A DNA re-replication, Hoechst nuclear intensity, 48 h; Potency, µM (doses to about 46.1 µM), most hits filed as activators; 350,000 tested, 2.9% active; AID 624296; also: nearly all actives have a fitted effect of over 50% in size
KB-3-1 tox – kills parental KB-3-1 adenocarcinoma cells; KB-3-1 viability, CellTiter-Glo ATP luminescence, 72 h; Potency, µM (titrated, usually from 46.1 µM), actives largely listed as cytotoxic; 400,000 tested, 1.4% active; AID 1347075; also: nearly all actives have a fitted effect of over 60% in size
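Viability of parental KB-3-1 cells, measured by CellTiter-Glo luminescence, followed a 72 h incubation at 37 °C with pinned compounds in phenol-red-free DMEM containing 10% FBS.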
KB-V1 cytotox – kills drug-selected multidrug resistant KB-V1 cells; Potency, µM (doses to about 46.1 µM), actives largely listed as cytotoxic; 400,000 tested, 3.4% active; KB-V1 MDR cells viability, CellTiter-Glo, 72 h; also: nearly all actives have a fitted effect of over 60% in size
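Cytotoxicity toward P-gp-expressing KB-V1 cells was determined as loss of CellTiter-Glo luminescence after 72 h at 37 degrees C. Compounds were tested in quantitative HTS format across a concentration range, with curves fitted to normalized data.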
Of the large screens only hits and unclear results are named; the others gave an inactive call; ! = not active in a repeat. In the library only some 9.9% were active in any assay of this set; here they are far more common. Unless noted, calls follow the shape of the dose curve; as a rule, active = well fitted curve in the direction sought with a large enough effect; inconclusive = small, poorly fitted or top-dose-only effect, or another doubt; inactive = no such curve, though single readings can be large; an effect the other way counts as inactive or inconclusive.

COc1ccccc1N(CC(=O)NCCSCc1ccc(C)cc1)S(=O)(=O)c1ccccc1	KB-3-1 tox inconclusive, KB-V1 cytotox inconclusive
CC(=O)C1=C(OC(=O)C(C)C)c2ccccc2S(=O)(=O)N1Cc1ccccc1	none (no result: IL-1B inflam inh, SW480 rereplic, MCF10A rereplic)
COc1cccc(Nc2cc(-c3ccccc3)nc(C)n2)c1	none (no result: IL-1B inflam inh, SW480 rereplic, MCF10A rereplic)
COc1ccc(C(=O)C2CCCN(C(=O)c3cccnc3SC)C2)c(C)c1 (centres undefined)	IL-1B inflam inh -70
COc1ccc(Nc2c3ccccc3nc3ccccc23)cc1	IL-1B inflam inh -98, SW480 rereplic 23µM, KB-3-1 tox 6.5µM, KB-V1 cytotox inconclusive
CCc1ccccc1NC(=O)CCn1cccn1	KB-V1 cytotox inconclusive (no result: IL-1B inflam inh, SW480 rereplic, MCF10A rereplic)
CCN(CC)S(=O)(=O)c1ccc(NC(=O)COC(=O)c2ccc(NC(=O)CC#N)cc2)cc1	none
O=C1c2cccc3c([N+](=O)[O-])ccc(c23)C(=O)N1CCc1ccccn1	SW480 rereplic inconclusive
O=C1NC(=S)S/C1=C\C=C\c1ccc([N+](=O)[O-])o1	IL-1B inflam inh -98.3, SW480 rereplic inconclusive, KB-3-1 tox inconclusive, KB-V1 cytotox 4.11µM
COc1ccc(Nc2cc(C)c3ccccc3n2)cc1	IL-1B inflam inh -97
CCN(CC)c1ccc(/C=N/Nc2ccc(C)cc2)c(O)c1	none
CN(C)S(=O)(=O)c1ccc(C(=O)Nc2nnc(-c3ccco3)o2)cc1	SW480 rereplic inconclusive, MCF10A rereplic inconclusive, KB-3-1 tox inconclusive, KB-V1 cytotox inconclusive
CCc1nc(C)cn1S(=O)(=O)c1cc(Br)ccc1OC	KB-V1 cytotox 16µM
COc1cc(OC)c(NC(=O)c2sc3ncn(CC(=O)N4CCOCC4)c(=O)c3c2C)cc1Cl	none
FC(F)Oc1ccc(NC(=S)NCc2ccccc2)cc1Cl	IL-1B inflam inh -89, SW480 rereplic inconclusive, KB-3-1 tox inconclusive, KB-V1 cytotox inconclusive
Cc1ccc(NC(=O)NNC(=O)Cn2nc(-c3ccccc3)c(-c3ccccc3)c(C#N)c2=O)cc1	SW480 rereplic 2.9µM, MCF10A rereplic 1.5µM, KB-3-1 tox 6.5µM
COc1ccc(-c2cc(C(=O)N(C)CC(=O)Nc3ccccc3C(F)(F)F)c3ccccc3n2)cc1OC	MCF10A rereplic inconclusive
COc1ccc(C(=O)N2CCC3(CC2)NCCc2[nH]cnc23)cc1	none
O=C(NCCCN1CCCC1=O)Nc1ccc([N+](=O)[O-])cc1	none
N#C/C(=N\Nc1ccc(Cl)cc1)C(N)=S	IL-1B inflam inh -81, MCF10A rereplic inconclusive
Cc1ccc2cc(CN(CCc3ccccc3)C(=S)NCCCN(C)C)c(=O)[nH]c2c1	IL-1B inflam inh inconclusive, SW480 rereplic inconclusive, MCF10A rereplic inconclusive
NS(=O)(=O)c1ccc(Sc2ccc3ccccc3c2)nc1	IL-1B inflam inh -88.2
O=C(c1ccc(Br)cc1)N1CCC(C(=O)N2CCN(Cc3ccccc3)CC2)CC1	none (no result: KB-3-1 tox, KB-V1 cytotox)
CSc1ncccc1C(=O)OCC(=O)c1ccc(S(=O)(=O)N2CCCCC2)cc1	KB-V1 cytotox 23µM
CCCCCc1c(-c2ccccc2)ncn1CCc1ccccc1OC	KB-3-1 tox inconclusive, KB-V1 cytotox 15µM (no result: SW480 rereplic, MCF10A rereplic)
CCNC(=S)NC1CC2CCCC(C1)N2CCc1ccccc1 (centres undefined)	IL-1B inflam inh inconclusive, SW480 rereplic inconclusive, MCF10A rereplic 0.73µM
O=C(Nc1cc(S(=O)(=O)N2CCOCC2)ccc1N1CCCCC1)c1ccc(Cl)cc1	none
O=C(N/N=C/c1sc(=O)n(Cc2ccc(Br)cc2)c1Cl)c1ccco1	IL-1B inflam inh -77.6, MCF10A rereplic 18.4µM, KB-3-1 tox inconclusive
CC(C)CC(NC(=O)c1ccc(Cl)cc1)C(=O)OCC(=O)c1ccc2c(c1)NC(=O)CO2 (centres undefined)	IL-1B inflam inh -86, SW480 rereplic inconclusive, MCF10A rereplic inconclusive, KB-3-1 tox 7.3µM
O=C(Oc1ccc(Cl)c2cccnc12)C12CC3CC(CC(C3)C1)C2	MCF10A rereplic 18µM
O=c1oc2ccc(Br)cc2cc1-c1nc2c(s1)CCc1ccccc1-2	none (no result: IL-1B inflam inh, SW480 rereplic, MCF10A rereplic)
COc1ccc(S(=O)(=O)N2CN(Cc3ccco3)c3nc4ccccc4nc32)cc1	SW480 rereplic inconclusive, KB-V1 cytotox 5.8µM
O=[N+]([O-])c1cccc(-c2nc(-c3cccs3)c(-c3cccs3)[nH]2)c1	SW480 rereplic inconclusive
O=C(NCc1cccnc1)c1ccc(COc2ccccc2Cl)cc1	SW480 rereplic inconclusive
O=C(N/N=C/c1ccccc1Cl)c1cccc(F)c1	IL-1B inflam inh inconclusive
O=C(Nc1ccc2c(c1)CCC2)Nc1ccccc1Cl	IL-1B inflam inh -69, MCF10A rereplic inconclusive, KB-V1 cytotox inconclusive
COc1ccc(C(=O)c2sc(Nc3ccccc3)nc2N)cc1	IL-1B inflam inh -77, SW480 rereplic inconclusive, MCF10A rereplic inconclusive, KB-V1 cytotox 13µM!
O=C(O)COc1ccccc1/C=N/NC(=O)CSc1nc2ccccc2n1Cc1ccc(Cl)cc1	none
COc1ccc(CCNC(=O)Cn2nnc(C(=O)Nc3cccc(C)c3C)c2N)cc1OC	none
Cc1cccc(Nc2nc(-c3ccccc3)c(C(=O)Nc3cccnc3)s2)c1	IL-1B inflam inh -61, SW480 rereplic 16µM, MCF10A rereplic 23µM, KB-3-1 tox inconclusive, KB-V1 cytotox inconclusive
COc1ccc(NC(=O)CN(C)C(=O)C2(c3ccccc3)CCCC2)cc1	KB-3-1 tox inconclusive, KB-V1 cytotox inconclusive
Cc1ccc(N2CCN(C(=O)C3CCN(S(=O)(=O)c4ccc5c(c4)oc(=O)n5C)CC3)CC2C)cc1 (centres undefined)	KB-V1 cytotox inconclusive (no result: IL-1B inflam inh, SW480 rereplic, MCF10A rereplic)
CC[C@@H](C)[C@@H]1CN([C@@H](CN2CCC[C@H]2CN2C(N)=NC[C@H]2C(C)C)C(C)C)C(=N)N1CCc1ccc(Cl)c(Cl)c1	IL-1B inflam inh -77.7
CCN(CC)S(=O)(=O)c1ccc(C(=O)NCC(c2ccc(OC)cc2)N2CCOCC2)cc1 (centres undefined)	none
O=C(Nc1ccc(F)c(Cl)c1)c1cc(C2CCCCN2C(=O)c2cccs2)on1 (centres undefined)	KB-3-1 tox 23µM (no result: SW480 rereplic, MCF10A rereplic)
Oc1cc(OCc2ccccc2)ccc1-c1[nH]ncc1-c1ccccc1	IL-1B inflam inh -100.9, MCF10A rereplic 23.1µM
CC(Oc1ccc(Cl)cc1)C(=O)Nc1sccc1C(N)=O (centres undefined)	IL-1B inflam inh -62, KB-V1 cytotox 9.2µM
COc1cc(-c2nnc(SCC(=O)Nc3cccc(C#N)c3)o2)cc(OC)c1OC	none (no result: IL-1B inflam inh, SW480 rereplic, MCF10A rereplic)
CCOC(=O)c1cc2c(=O)n3ccccc3nc2n(Cc2ccco2)c1=NC(=O)c1c(F)cccc1Cl	none (no result: IL-1B inflam inh, SW480 rereplic, MCF10A rereplic)
Cc1ccc(C)c(C(=O)OCC(=O)Nc2cccc(S(=O)(=O)N3CCCCC3)c2)c1	SW480 rereplic inconclusive, KB-3-1 tox 15µM, KB-V1 cytotox inconclusive
O=C(c1ccco1)N1CCN(C(=O)c2oc(=O)c3ccccc3c2-c2ccccc2)CC1	none
CCOc1ccc2c(c1)c(N=O)c(O)n2C	IL-1B inflam inh -63.9
